Assay results taken from the supplement of paper PMC10849652.
Targets with a hit are over-represented here; the source holds about 7,900 in all. About 0.6% of all pairs of compound and target were hits.

What follows are targets tested with C1COCCN1CCN2C3=CC=CC=C3N=C2NC(=O)C4=CC(=CC=C4)[N+](=O)[O-] [IRAK-1-4 Inhibitor I] (assay: log2 fold change, soluble protein after heating vs DMSO (PISA); higher = thermal stabilisation; K562 cells, 10 uM, 30 min; active = over 0.2 and 3.5 SD of the protein, either way, in both replicates (recomputed)).
In short: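 Values are thermal stability changes relative to control samples and are taken from duplicates. They are stated as log2 fold changes. Before quantification by TMTpro 16plex LC-MS/MS with equalised channel sums, K562 cells at 2×10^6 cells/mL were treated with 10 μM compound for 30 min, heated in aliquots for 3 min across 48°C-58°C, pooled, extracted in PBS with 0.5% NP-40 at 4°C, and centrifuged at 21,000xg for 90 min to give the soluble supernatant.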

Sequence of UniProt Q9UHB6 (Q9UHB6 whole entry, looked up): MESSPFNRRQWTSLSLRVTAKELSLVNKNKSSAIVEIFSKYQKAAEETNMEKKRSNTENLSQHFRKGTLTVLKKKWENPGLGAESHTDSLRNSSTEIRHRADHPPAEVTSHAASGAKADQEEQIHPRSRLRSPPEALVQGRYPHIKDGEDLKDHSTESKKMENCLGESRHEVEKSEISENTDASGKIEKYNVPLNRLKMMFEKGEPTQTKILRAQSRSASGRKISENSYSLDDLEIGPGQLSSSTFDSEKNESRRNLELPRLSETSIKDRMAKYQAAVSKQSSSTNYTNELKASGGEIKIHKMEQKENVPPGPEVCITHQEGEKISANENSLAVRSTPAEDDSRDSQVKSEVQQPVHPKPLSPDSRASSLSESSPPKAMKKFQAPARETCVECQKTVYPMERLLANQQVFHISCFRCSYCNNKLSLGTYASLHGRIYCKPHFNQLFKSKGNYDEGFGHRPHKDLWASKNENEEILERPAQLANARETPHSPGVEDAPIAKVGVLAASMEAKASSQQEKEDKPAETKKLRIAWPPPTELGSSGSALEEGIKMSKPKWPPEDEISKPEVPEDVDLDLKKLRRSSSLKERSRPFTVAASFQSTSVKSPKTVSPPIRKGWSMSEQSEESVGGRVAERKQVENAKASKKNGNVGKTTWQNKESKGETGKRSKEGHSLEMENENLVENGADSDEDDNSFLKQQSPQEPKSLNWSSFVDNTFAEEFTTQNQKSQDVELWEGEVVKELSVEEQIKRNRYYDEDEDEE
Sequence of UniProt P46734 (P46734 whole entry, looked up): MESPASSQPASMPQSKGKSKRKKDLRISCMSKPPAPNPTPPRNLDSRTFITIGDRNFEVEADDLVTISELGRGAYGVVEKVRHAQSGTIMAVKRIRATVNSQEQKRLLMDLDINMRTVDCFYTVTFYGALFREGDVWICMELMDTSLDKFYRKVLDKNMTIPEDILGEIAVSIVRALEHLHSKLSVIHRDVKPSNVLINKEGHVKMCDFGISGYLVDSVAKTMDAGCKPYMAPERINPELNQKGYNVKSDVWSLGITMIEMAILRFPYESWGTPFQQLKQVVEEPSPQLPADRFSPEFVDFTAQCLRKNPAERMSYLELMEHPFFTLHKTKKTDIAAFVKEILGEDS
Sequence of UniProt Q8TBB5 (Q8TBB5 whole entry, looked up): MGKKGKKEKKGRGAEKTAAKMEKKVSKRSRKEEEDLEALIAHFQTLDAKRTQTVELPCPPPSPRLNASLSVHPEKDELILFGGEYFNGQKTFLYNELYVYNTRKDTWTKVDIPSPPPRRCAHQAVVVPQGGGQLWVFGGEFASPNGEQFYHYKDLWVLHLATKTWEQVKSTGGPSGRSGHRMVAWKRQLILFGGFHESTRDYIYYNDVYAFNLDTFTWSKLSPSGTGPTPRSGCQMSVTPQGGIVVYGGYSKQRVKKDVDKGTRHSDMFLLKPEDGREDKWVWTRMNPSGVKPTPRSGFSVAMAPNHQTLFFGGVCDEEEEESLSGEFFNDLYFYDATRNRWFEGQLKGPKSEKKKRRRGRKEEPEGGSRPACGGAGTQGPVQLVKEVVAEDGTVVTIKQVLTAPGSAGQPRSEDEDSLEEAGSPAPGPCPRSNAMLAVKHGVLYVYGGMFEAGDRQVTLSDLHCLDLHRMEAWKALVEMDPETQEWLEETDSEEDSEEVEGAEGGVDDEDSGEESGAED
Sequence of UniProt Q7Z4S6 (Q7Z4S6 whole entry, looked up): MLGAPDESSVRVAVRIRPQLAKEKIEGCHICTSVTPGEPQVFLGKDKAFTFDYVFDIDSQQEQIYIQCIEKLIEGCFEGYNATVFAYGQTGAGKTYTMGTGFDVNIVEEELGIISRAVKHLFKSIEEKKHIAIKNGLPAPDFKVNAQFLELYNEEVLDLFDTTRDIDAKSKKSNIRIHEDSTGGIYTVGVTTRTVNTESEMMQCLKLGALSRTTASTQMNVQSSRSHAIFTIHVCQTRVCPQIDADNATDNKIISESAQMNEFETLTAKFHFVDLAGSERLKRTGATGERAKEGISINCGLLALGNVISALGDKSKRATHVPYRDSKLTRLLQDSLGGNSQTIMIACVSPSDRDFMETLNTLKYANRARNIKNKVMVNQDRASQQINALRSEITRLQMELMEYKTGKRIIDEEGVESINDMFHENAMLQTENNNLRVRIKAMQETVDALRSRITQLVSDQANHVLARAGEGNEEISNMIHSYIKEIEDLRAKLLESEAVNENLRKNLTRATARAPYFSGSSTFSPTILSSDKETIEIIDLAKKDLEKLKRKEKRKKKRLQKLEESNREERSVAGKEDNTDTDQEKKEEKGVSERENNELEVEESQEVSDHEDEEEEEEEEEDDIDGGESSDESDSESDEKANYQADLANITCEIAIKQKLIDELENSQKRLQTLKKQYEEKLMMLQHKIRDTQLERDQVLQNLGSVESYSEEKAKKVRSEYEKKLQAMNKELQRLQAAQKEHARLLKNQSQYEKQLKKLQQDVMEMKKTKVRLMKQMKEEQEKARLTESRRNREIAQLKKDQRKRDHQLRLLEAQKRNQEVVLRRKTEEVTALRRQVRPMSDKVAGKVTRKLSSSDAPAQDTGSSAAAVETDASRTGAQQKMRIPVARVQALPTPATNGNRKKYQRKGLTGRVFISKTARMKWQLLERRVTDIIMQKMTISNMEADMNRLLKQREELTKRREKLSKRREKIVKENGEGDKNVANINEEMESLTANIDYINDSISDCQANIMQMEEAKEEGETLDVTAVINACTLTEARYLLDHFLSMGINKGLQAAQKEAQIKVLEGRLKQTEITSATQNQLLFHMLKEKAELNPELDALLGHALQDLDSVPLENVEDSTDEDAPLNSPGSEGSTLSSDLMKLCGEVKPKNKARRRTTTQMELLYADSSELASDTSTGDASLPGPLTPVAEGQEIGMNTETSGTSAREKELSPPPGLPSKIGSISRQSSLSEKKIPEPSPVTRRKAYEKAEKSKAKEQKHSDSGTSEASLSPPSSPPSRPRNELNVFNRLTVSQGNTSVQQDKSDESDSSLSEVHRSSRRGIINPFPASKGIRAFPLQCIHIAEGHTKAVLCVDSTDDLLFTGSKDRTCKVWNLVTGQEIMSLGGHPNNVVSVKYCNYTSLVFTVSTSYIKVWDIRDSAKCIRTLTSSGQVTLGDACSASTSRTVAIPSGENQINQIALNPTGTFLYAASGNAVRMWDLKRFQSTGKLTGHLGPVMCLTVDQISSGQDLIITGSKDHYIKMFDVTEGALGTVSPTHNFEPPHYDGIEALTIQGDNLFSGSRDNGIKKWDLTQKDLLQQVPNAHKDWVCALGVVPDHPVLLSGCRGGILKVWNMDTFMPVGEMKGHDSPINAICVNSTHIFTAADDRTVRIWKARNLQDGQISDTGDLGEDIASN
Sequence of UniProt Q9Y2U8 (Q9Y2U8 whole entry, looked up): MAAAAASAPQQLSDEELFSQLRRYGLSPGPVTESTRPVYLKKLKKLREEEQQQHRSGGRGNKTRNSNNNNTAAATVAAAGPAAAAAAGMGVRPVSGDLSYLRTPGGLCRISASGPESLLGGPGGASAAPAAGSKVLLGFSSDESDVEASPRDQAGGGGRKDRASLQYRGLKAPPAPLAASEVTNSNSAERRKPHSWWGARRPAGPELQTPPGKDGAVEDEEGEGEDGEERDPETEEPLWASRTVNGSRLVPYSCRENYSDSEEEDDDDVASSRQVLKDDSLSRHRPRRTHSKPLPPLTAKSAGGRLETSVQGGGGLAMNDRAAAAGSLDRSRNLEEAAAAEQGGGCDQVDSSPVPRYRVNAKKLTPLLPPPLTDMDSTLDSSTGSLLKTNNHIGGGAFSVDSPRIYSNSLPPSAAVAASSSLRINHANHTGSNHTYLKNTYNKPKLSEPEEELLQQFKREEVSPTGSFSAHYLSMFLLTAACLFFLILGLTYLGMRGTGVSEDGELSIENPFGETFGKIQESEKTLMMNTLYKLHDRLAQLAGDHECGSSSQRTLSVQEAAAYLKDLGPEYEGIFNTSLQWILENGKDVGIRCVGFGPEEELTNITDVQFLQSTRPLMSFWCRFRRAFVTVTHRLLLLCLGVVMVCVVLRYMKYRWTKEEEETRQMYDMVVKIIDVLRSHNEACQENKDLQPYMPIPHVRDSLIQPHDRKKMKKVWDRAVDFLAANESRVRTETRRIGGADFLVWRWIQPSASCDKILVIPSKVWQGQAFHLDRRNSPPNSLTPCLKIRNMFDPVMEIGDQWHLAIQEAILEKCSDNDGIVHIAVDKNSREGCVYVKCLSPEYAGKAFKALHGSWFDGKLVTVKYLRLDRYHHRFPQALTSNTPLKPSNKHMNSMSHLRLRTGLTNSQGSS
Sequence of UniProt Q9UBF1 (Q9UBF1 whole entry, looked up): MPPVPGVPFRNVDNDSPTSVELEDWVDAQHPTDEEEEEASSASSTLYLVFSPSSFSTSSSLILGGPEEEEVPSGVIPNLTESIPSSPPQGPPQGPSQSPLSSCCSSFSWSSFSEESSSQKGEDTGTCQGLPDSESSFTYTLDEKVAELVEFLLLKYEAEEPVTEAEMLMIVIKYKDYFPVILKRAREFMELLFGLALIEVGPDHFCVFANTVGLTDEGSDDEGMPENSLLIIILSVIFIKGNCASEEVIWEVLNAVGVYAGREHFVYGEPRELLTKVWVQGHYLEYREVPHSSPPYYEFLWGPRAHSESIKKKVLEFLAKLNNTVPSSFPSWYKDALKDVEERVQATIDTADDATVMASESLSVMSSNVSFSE
Sequence of UniProt P13473 (P13473 whole entry, looked up): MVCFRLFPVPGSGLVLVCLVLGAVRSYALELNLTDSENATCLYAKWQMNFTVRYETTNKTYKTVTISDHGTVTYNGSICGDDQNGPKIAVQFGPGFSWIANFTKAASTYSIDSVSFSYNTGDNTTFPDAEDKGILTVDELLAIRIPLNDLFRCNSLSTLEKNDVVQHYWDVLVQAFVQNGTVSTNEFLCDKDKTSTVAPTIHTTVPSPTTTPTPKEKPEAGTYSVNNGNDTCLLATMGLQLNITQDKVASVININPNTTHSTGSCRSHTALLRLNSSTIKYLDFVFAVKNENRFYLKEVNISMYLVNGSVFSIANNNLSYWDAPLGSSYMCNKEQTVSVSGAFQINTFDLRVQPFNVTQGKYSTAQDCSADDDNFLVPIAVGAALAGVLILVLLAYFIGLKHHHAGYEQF

log2 fold change, inactive:
LIMA1 isoform 4 (UniProt Q9UHB6) -0.031, MAGEC2 (UniProt Q9UBF1) -0.003, MAP2K3 isoform 3 (UniProt P46734) 0.012, MAGEA9 (UniProt P43362) 0.008, ILVBL (UniProt A1L0T0) 0.073, MDN1 (UniProt Q9NU22) -0.011, KIF21A isoform 4 (UniProt Q7Z4S6) -0.025, LNPK (UniProt Q9C0E8) 0.041, LRBA (UniProt P50851) 0.015, LEMD3 (UniProt Q9Y2U8) 0.04, LAMP2 (UniProt P13473) 0.063, KLHDC4 (UniProt Q8TBB5) -0.008, LBR (UniProt Q14739) -0.044, KHDC4 (UniProt Q7Z7F0) 0.034, MAP4K4 isoform 3 (UniProt O95819) 0, LEMD2 (UniProt Q8NC56) 0.015
